Screening data as filed in PubChem.
Platelet DG rel – inhibitors of platelet dense granule secretion, primary screen, cell-based, MLPCN, human platelets. inhibition, %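 (compounds screened at 7.5 µM in platelet-rich plasma)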. human platelet-rich plasma, SFLLRN dense granule ATP release, luminescence. 300,000 compounds, 0.22% hits. AID 1663, 2009;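 active means mean replicate score, as percent of positive control, at or above 50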
SENP8 block-1 – human SENP8 protease inhibitors, primary screen, biochemical, fluorescence, Nedd8 protein substrate, uHTS; inhibition, % at 20 µM; 360,000 compounds, 0.64% hits; recombinant SENP8; in the data active means inhibition mostly above about 40%, no sharp cut-off; inactive means mostly below about 27%
SENP6 block – SENP6 protease inhibitors, primary screen, biochemical, luminescence, uHTS; Recombinant SENP6 catalytic domain, aminoluciferin luminescence; Sentrin-specific protease 6 (Homo sapiens), Q9GZR1; AID 2599, 2010; inhibition, % at 10 µM; 330,000 compounds, 1.8% hits;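 active means inhibition above about 50% at the single tested dose, limit read from the data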;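 further: plate controls were DMSO wells with enzyme for no effect and DMSO wells lacking enzyme for full effect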
SENP7 inh – SENP7 protease inhibitors, primary screen, biochemical, luminescence, uHTS | recombinant SENP7, Z-RLRGG-aminoluciferin luminescence, 40 min | inhibition, % at 5 µM | 330,000 compounds, 1.5% hits;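 active means inhibition above about 50% at the single test dose, limit read from the data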;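 further: plate controls were DMSO with enzyme for no effect and no enzyme buffer wells for full effect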
Target sequence (Q9BQF6 706-1050 limits assumed): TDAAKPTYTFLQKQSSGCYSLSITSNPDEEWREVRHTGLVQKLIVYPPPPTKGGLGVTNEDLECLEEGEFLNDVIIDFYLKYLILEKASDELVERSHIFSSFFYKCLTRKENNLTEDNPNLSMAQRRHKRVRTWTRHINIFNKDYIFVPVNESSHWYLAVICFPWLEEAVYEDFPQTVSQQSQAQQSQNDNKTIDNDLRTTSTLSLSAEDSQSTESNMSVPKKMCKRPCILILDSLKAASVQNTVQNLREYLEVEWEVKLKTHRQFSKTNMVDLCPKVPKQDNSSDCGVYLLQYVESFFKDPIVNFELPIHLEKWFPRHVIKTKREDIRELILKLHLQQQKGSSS
HSP90 refold inh – HSP90 inhibitors, primary screen, cell lysate, luminescence; Heat shock protein HSP 90 (rabbit reticulocyte lysate; luciferase refolding); Rabbit reticulocyte lysate, luciferase refolding luminescence, 3 h; inhibition, % at 5.6 µM; 290,000 compounds, 0.91% hits;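 active means inhibition above the screen-wide mean plus 3 SD, computed separately per campaign, cut at about 16% in these data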;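 further: 0% = DMSO wells and 100% = 60 µM geldanamycin wells; inhibitors lower the luminescence because luciferase stays unfolded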
SENP8 block-2 – SENP8 protease inhibitors, primary screen, biochemical, luminescence. Sentrin-specific protease 8 (Homo sapiens), Q96LD8. purified SENP8, Z-RLRGG-aminoluciferin cleavage. 330,000 compounds, 1.2% hits. inhibition, % at 10 µM. AID 2540, 2010; in the data active means inhibition above about 50%
SENP8 conf – SENP8 protease inhibitors, retest, confirmation, biochemical, luminescence, single concentration; 6,200 compounds, 40% hits; inhibition, % at 12.5 µM; shares compounds with SENP7 inh; AID 488912, 2010; Recombinant SENP8, Z-RLRGG-aminoluciferin luminescence, 60 min;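 active means mean inhibition across replicates above about 50%, limit read from the data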
SENP6 confirm – SENP6 protease inhibitors, confirmation, biochemical, luminescence, single concentration | shares compounds with SENP7 inh | inhibition, % at 12.5 µM | recombinant SENP6, Z-RLRGG-aminoluciferin luminescence | 6,200 compounds, 58% hits
SENP7 conf – SENP7 protease inhibitors, retest, confirmation, biochemical, luminescence, single concentration; 6,200 compounds, 69% hits; shares compounds with SENP7 inh; AID 488917, 2010; recombinant SENP7, Z-RLRGG-aminoluciferin luminescence, 40 min; inhibition, % at 12.5 µM
Casp3 SENP sel – caspase-3 protease inhibitors, confirmation, selectivity assay for SENP inhibitor project, biochemical, single concentration | purified caspase-3, Z-DEVD-aminoluciferin luminescence, 60 min | inhibition, % at 12.5 µM | 6,200 compounds, 60% hits | shares compounds with SENP7 inh;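 active means mean inhibition above about 50%, limit read from the data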;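 further: plate controls were enzyme with DMSO for no effect and wells without caspase-3 for full effect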
SENP luc ctr – interferes with luciferase luminescence in SENP counter-screen; shares compounds with SENP7 inh; Pre-incubated SENP8/Z-RLRGG-aminoluciferin, luciferase luminescence interference; inhibition, % at 12.5 µM; 6,200 compounds, 39% hits; AID 488919;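 active means mean inhibition above about 50% when retested at one dose, limit read from the data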;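 further: plate controls were DMSO wells with completed reaction for no effect and substrate without enzyme for full effect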
The depositor's hits bear a star; . = no result given. Only some compounds are listed: those with a hit (about 2.8% of all), similar ones and a draw of the others.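 How the source made its calls, unless noted: active means mean inhibition above about 50% in the one-dose retest (limit read from the data); inactive means the rest.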

SMILES	Platelet DG rel	SENP8 block-1	SENP6 block	SENP7 inh	HSP90 refold inh	SENP8 block-2	SENP8 conf	SENP6 confirm	SENP7 conf	Casp3 SENP sel	SENP luc ctr
CC(C)COP(=O)(c1ccc(N(C)C)cc1)C(O)c1ccc(N(C)C)cc1 (stereo unspecified)	-2	13	10	2	0	5	.	.	.	.	.
COc1ccccc1C=NN=C(N)C(N)=NN=Cc1ccccc1OC	.	7	.	.	.	.	.	.	.	.	.
COC(=O)c1ccc(Cn2cc([N+](=O)[O-])cn2)cc1	10	2	-8	8	2	-4	.	.	.	.	.
COc1ccc(C(=O)/C=C/Nc2ccccn2)c(OC)c1	12	-332	3	14	4	-1	.	.	.	.	.
Cc1cc2nn(-c3ccccc3)nc2cc1NC(=O)c1cccs1	0	-60	14	7	-5	-16	.	.	.	.	.
COc1ccc(N(C)S(=O)(=O)c2c(C)noc2C)c(OC)c1	11	0	3	-2	-1	2	.	.	.	.	.
CC(=O)Nc1cccc(-c2ccnc3c2CC(C(=O)NCc2cccc(Cl)c2)O3)c1 (stereo unspecified)	.	9	.	.	.	.	.	.	.	.	.
COCCc1ccc(OC2(C)CCN(Cc3cccn3-c3nccs3)C2)cc1 (stereo unspecified)	.	18	.	.	.	.	.	.	.	.	.
NC(=O)c1ccccc1NC(=O)/C=C/c1c(Cl)cccc1Cl	-8	3	53*	45	1	-7	-14	-8	86*	42	4
CCc1cccc(NC(=O)c2cnn(-c3ccccc3)c2C)c1	9	11	90*	85*	6	83*	2	87*	98*	81*	81*
COc1ccc(CCNC(=O)COC(=O)c2ccc(S(=O)(=O)N3CCCC3)cc2)cc1OC	.	18	0	1	.	-8	.	.	.	.	.
Cc1ccc(C(=O)N/C(=C\c2ccc(-c3ccccc3[N+](=O)[O-])o2)C(=O)NCCN(C)C)cc1	-8	-9	30	5	6	21	.	.	.	.	.
O=C(NCCc1ccc(C(F)(F)F)cc1)C1CCC(=O)N(CCCc2ccccc2)C1 (stereo unspecified)	0	12	13	-7	-2	8	.	.	.	.	.
Clc1cccc(Cl)c1/C=C/c1nc2ccccc2[nH]1	-5	-280	82*	93*	3	89*	94*	96*	101*	87*	76*
Cc1ccccc1C(=O)O/N=C(\N)c1ccncc1	28	5	62*	65*	-1	30	42	41	79*	81*	55*
